Publication PMC11062922 (Nature Chemical Biology, 2023)
Where two headings read alike, the source gives them in different places.

Molecular target: Q6ZSR9 (human, UniProt Q6ZSR9)
Details: read-out: apparent Kd, n = 1

Chain of Q6ZSR9 (Q6ZSR9 whole entry, looked up): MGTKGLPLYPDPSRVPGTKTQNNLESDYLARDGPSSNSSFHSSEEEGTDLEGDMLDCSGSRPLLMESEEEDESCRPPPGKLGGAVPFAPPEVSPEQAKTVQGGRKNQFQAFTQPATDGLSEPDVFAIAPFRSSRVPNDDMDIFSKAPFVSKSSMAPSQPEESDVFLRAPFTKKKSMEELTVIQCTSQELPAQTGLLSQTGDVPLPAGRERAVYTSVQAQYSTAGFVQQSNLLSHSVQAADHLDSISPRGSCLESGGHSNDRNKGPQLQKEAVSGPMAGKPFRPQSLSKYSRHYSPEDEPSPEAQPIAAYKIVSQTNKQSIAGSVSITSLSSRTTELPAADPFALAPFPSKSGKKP

Lestaurtinib
potency estimated from few doses (compound concentrations:100 nM and 1000 nM (sheet 'Lestaurtinib' of Supplementary Table 1),run:Lestaurtinib_02496_R1,Plate:MR013): 65.5 nM | potency estimated from few doses (compound concentrations:100 nM and 1000 nM (sheet 'Lestaurtinib' of Supplementary Table 1),run:Lestaurtinib_02496_R2,Plate:MR013): 59.5 nM | potency estimated from few doses (compound concentrations:100 nM and 1000 nM (sheet 'Lestaurtinib' of Supplementary Table 1),run:Lestaurtinib_02496_R3,Plate:MR013): 66.8 nM | potency estimated from few doses (compound concentrations:100 nM and 1000 nM (sheet 'Lestaurtinib' of Supplementary Table 1),run:Lestaurtinib_02566_R2,Plate:MR014): 55.7 nM | potency estimated from few doses (compound concentrations:100 nM and 1000 nM (sheet 'Lestaurtinib' of Supplementary Table 1),run:Lestaurtinib_02566_R3,Plate:MR014): 80.5 nM | potency estimated from few doses (compound concentrations:100 nM and 1000 nM (sheet 'Lestaurtinib' of Supplementary Table 1),run:Lestaurtinib_02572_R1,Plate:MR015): 40.6 nM | potency estimated from few doses (compound concentrations:100 nM and 1000 nM (sheet 'Lestaurtinib' of Supplementary Table 1),run:Lestaurtinib_02572_R2,Plate:MR015): 74.4 nM | potency estimated from few doses (compound concentrations:100 nM and 1000 nM (sheet 'Lestaurtinib' of Supplementary Table 1),run:Lestaurtinib_02572_R3,Plate:MR015): 48.9 nM | potency estimated from few doses (compound concentrations:100 nM and 1000 nM (sheet 'Lestaurtinib' of Supplementary Table 1),run:Lestaurtinib_02577_R1,Plate:MR016): 63.4 nM | potency estimated from few doses (compound concentrations:100 nM and 1000 nM (sheet 'Lestaurtinib' of Supplementary Table 1),run:Lestaurtinib_02577_R2,Plate:MR016): 53.4 nM | potency estimated from few doses (compound concentrations:100 nM and 1000 nM (sheet 'Lestaurtinib' of Supplementary Table 1),run:Lestaurtinib_02577_R3,Plate:MR016): 59.4 nM | potency estimated from few doses (compound concentrations:100 nM and 1000 nM (sheet 'Lestaurtinib' of Supplementary Table 1),run:Lestaurtinib_02584_R1,Plate:MR017): 92.8 nM | potency estimated from few doses (compound concentrations:100 nM and 1000 nM (sheet 'Lestaurtinib' of Supplementary Table 1),run:Lestaurtinib_02584_R2,Plate:MR017): 64.9 nM | potency estimated from few doses (compound concentrations:100 nM and 1000 nM (sheet 'Lestaurtinib' of Supplementary Table 1),run:Lestaurtinib_02584_R3,Plate:MR017): 79 nM | potency estimated from few doses (compound concentrations:100 nM and 1000 nM (sheet 'Lestaurtinib' of Supplementary Table 1),run:Lestaurtinib_02601_R1,Plate:MR018): 49.8 nM | potency estimated from few doses (compound concentrations:100 nM and 1000 nM (sheet 'Lestaurtinib' of Supplementary Table 1),run:Lestaurtinib_02601_R3,Plate:MR018): 44.4 nM | potency estimated from few doses (compound concentrations:100 nM and 1000 nM (sheet 'Lestaurtinib' of Supplementary Table 1),run:Lestaurtinib_02606_R2,Plate:MR019): 52 nM | potency estimated from few doses (compound concentrations:100 nM and 1000 nM (sheet 'Lestaurtinib' of Supplementary Table 1),run:Lestaurtinib_02606_R3,Plate:MR019): 60.4 nM | potency estimated from few doses (compound concentrations:100 nM and 1000 nM (sheet 'Lestaurtinib' of Supplementary Table 1),run:Lestaurtinib_02624_R2,Plate:MR020): 61.1 nM | potency estimated from few doses (compound concentrations:100 nM and 1000 nM (sheet 'Lestaurtinib' of Supplementary Table 1),run:Lestaurtinib_02624_R3,Plate:MR020): 55.5 nM | potency estimated from few doses (compound concentrations:100 nM and 1000 nM (sheet 'Lestaurtinib' of Supplementary Table 1),run:Lestaurtinib_02724_R2,Plate:MR021): 51.2 nM | potency estimated from few doses (compound concentrations:100 nM and 1000 nM (sheet 'Lestaurtinib' of Supplementary Table 1),run:Lestaurtinib_02724_R3,Plate:MR021): 61.2 nM | potency estimated from few doses (compound concentrations:100 nM and 1000 nM (sheet 'Lestaurtinib' of Supplementary Table 1),run:Lestaurtinib_02741_R1,Plate:MR023): 77.1 nM | potency estimated from few doses (compound concentrations:100 nM and 1000 nM (sheet 'Lestaurtinib' of Supplementary Table 1),run:Lestaurtinib_02741_R2,Plate:MR023): 85.4 nM | potency estimated from few doses (compound concentrations:100 nM and 1000 nM (sheet 'Lestaurtinib' of Supplementary Table 1),run:Lestaurtinib_02741_R3,Plate:MR023): 77.2 nM | potency estimated from few doses (compound concentrations:100 nM and 1000 nM (sheet 'Lestaurtinib' of Supplementary Table 1),run:Lestaurtinib_02748_R1,Plate:MR024): 67.4 nM | potency estimated from few doses (compound concentrations:100 nM and 1000 nM (sheet 'Lestaurtinib' of Supplementary Table 1),run:Lestaurtinib_02748_R2,Plate:MR024): 46.2 nM | potency estimated from few doses (compound concentrations:100 nM and 1000 nM (sheet 'Lestaurtinib' of Supplementary Table 1),run:Lestaurtinib_02748_R3,Plate:MR024): 66.5 nM | potency estimated from few doses (compound concentrations:100 nM and 1000 nM (sheet 'Lestaurtinib' of Supplementary Table 1),run:Lestaurtinib_02752_R1,Plate:MR025): 48.7 nM | potency estimated from few doses (compound concentrations:100 nM and 1000 nM (sheet 'Lestaurtinib' of Supplementary Table 1),run:Lestaurtinib_02765_R2,Plate:MR026): 131 nM | potency estimated from few doses (compound concentrations:100 nM and 1000 nM (sheet 'Lestaurtinib' of Supplementary Table 1),run:Lestaurtinib_02765_R3,Plate:MR026): 71.7 nM | potency estimated from few doses (compound concentrations:100 nM and 1000 nM (sheet 'Lestaurtinib' of Supplementary Table 1),run:Lestaurtinib_02766_R1,Plate:MR027): 47.5 nM | potency estimated from few doses (compound concentrations:100 nM and 1000 nM (sheet 'Lestaurtinib' of Supplementary Table 1),run:Lestaurtinib_02766_R2,Plate:MR027): 37.3 nM | potency estimated from few doses (compound concentrations:100 nM and 1000 nM (sheet 'Lestaurtinib' of Supplementary Table 1),run:Lestaurtinib_02766_R3,Plate:MR027): 47 nM | potency estimated from few doses (compound concentrations:100 nM and 1000 nM (sheet 'Lestaurtinib' of Supplementary Table 1),run:Lestaurtinib_02768_R1,Plate:MR028): 48.3 nM | potency estimated from few doses (compound concentrations:100 nM and 1000 nM (sheet 'Lestaurtinib' of Supplementary Table 1),run:Lestaurtinib_02768_R2,Plate:MR028): 49.7 nM | potency estimated from few doses (compound concentrations:100 nM and 1000 nM (sheet 'Lestaurtinib' of Supplementary Table 1),run:Lestaurtinib_02768_R3,Plate:MR028): 57.7 nM | potency estimated from few doses (compound concentrations:100 nM and 1000 nM (sheet 'Lestaurtinib' of Supplementary Table 1),run:Lestaurtinib_02795_R1,Plate:MR022): 67.2 nM | potency estimated from few doses (compound concentrations:100 nM and 1000 nM (sheet 'Lestaurtinib' of Supplementary Table 1),run:Lestaurtinib_02795_R2,Plate:MR022): 73.9 nM | potency estimated from few doses (compound concentrations:100 nM and 1000 nM (sheet 'Lestaurtinib' of Supplementary Table 1),run:Lestaurtinib_02802_R1,Plate:MR029): 52.5 nM | potency estimated from few doses (compound concentrations:100 nM and 1000 nM (sheet 'Lestaurtinib' of Supplementary Table 1),run:Lestaurtinib_02802_R2,Plate:MR029): 43.8 nM | potency estimated from few doses (compound concentrations:100 nM and 1000 nM (sheet 'Lestaurtinib' of Supplementary Table 1),run:Lestaurtinib_02896_R3,Plate:MR030): 88 nM | potency estimated from few doses (compound concentrations:100 nM and 1000 nM (sheet 'Lestaurtinib' of Supplementary Table 1),run:Lestaurtinib_03172_R1,Plate:MR031): 51.8 nM
